In publication PMC7862700, “An all-to-all approach to the identification of sequence-specific readers for epigenetic DNA modifications on cytosine” one finds binding signal data, which are given here for one sequence.

Holding throughout (assay): DAPPL (digital affinity profiling via proximity ligation, sequencing); 10 mM Tris-HCl pH 7.5, 50 mM NaCl, 1 mM DTT, 4% glycerol, room temperature, 30 min; GST-TFs on glutathione beads, 16-mer random dsDNA library, 0.1% formaldehyde crosslink after washing; high values mean tight binding
In one test the target is T1, FLI1 (Homo sapiens, UniProt Q01543 1-452).
T1 sequence: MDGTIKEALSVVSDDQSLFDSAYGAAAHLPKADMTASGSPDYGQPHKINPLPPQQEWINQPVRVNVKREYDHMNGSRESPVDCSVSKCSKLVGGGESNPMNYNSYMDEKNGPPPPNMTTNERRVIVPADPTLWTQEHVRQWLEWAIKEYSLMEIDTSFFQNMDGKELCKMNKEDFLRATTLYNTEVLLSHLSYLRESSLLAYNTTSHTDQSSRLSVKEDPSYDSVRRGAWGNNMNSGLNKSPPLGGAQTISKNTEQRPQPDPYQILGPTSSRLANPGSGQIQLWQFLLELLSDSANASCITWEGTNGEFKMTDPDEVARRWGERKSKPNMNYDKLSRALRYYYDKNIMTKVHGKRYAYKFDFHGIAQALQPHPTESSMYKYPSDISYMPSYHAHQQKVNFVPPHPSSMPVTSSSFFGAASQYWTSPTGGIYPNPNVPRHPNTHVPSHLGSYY
Conditions: protein: recombinant; tags: N-terminal GST; dsDNA, one strand shown. The gist of the method: (§1)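 Each value of binding signal is a hexamer's read frequency for a factor divided by the same hexamer's frequency in the tag-only sample. Barcoded, bead-captured GST fusions of human transcription factors made in yeast were pooled with that sample and incubated with 200 nmole of a random double-stranded 16-mer DNA library in Tris/NaCl/DTT/glycerol buffer at room temperature for 30 min. Washing, 0.1% formaldehyde crosslinking, proximity ligation, PCR and Illumina NextSeq500 sequencing followed.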

A further test deals with T2, GABPA (Homo sapiens, UniProt Q06546 1-454).
T2 sequence: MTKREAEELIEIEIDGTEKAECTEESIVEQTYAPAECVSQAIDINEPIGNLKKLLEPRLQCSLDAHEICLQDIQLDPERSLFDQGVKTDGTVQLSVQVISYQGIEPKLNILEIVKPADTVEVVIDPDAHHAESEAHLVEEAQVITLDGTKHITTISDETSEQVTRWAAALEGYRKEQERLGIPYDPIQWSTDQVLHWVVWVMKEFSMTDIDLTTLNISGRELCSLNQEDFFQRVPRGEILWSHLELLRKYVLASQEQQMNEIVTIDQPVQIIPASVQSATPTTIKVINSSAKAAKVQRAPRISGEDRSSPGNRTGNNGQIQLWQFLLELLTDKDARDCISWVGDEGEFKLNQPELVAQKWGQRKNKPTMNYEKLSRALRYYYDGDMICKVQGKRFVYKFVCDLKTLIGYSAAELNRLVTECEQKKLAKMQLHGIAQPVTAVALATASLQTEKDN
Conditions: protein: recombinant; tags: N-terminal GST; dsDNA, one strand shown. Summed up: as §1

A further test has as its target T3, ERG (Homo sapiens, UniProt P11308 1-479).
T3 sequence: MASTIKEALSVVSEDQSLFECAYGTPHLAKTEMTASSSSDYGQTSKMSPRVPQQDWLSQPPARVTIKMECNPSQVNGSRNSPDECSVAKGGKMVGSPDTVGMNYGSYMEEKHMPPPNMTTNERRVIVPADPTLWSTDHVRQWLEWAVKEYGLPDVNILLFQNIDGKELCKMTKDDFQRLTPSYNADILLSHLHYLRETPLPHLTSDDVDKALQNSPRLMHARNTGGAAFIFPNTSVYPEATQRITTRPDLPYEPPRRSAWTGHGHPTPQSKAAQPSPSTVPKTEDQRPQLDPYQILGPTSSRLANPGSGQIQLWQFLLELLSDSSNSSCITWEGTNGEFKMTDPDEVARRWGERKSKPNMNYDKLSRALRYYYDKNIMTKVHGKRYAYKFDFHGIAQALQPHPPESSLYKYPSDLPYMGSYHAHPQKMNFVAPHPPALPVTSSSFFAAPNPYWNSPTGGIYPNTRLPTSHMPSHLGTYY
Conditions: protein: recombinant; tags: N-terminal GST; dsDNA, one strand shown. The gist of the method: as §1

The next test addresses ELF1 (Homo sapiens, UniProt P32519 1-619). Conditions: protein: recombinant; tags: N-terminal GST; dsDNA, one strand shown. The gist of the method: as §1
In a further test the target is T4, EHF (Homo sapiens, UniProt Q9NZC4 1-300).
T4 sequence: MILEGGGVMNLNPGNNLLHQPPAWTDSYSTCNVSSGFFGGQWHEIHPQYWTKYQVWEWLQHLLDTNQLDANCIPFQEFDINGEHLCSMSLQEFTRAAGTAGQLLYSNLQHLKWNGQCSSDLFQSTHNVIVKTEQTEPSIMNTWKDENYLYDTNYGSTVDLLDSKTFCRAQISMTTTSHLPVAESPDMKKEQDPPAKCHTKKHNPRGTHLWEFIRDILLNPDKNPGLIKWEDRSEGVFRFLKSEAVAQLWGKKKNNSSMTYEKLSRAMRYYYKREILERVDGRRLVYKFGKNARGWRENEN
Conditions: protein: recombinant; tags: N-terminal GST; dsDNA, one strand shown. Summed up:
as §1

The target in a further test is SPI1 (Homo sapiens, UniProt P17947 1-270). Conditions: protein: recombinant; tags: N-terminal GST; dsDNA, one strand shown. Summed up: as §1
A further test deals with T5, ELK3 (Homo sapiens, UniProt P41970 1-407).
T5 sequence: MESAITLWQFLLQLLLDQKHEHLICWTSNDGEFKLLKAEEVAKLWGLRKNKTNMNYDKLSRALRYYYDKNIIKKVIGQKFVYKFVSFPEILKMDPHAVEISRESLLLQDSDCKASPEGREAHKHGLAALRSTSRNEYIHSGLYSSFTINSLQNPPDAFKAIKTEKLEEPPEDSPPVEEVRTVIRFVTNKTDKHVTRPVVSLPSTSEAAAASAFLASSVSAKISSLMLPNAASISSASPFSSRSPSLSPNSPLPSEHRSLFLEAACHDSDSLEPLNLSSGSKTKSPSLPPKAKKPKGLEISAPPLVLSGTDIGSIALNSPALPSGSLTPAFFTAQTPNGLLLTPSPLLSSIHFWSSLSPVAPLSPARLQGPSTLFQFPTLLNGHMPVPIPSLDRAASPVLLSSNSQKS
Conditions: protein: recombinant; tags: N-terminal GST; dsDNA, one strand shown. Summed up: as §1

The target in another test is ETV5 (Homo sapiens, UniProt P41161 1-510). Conditions: protein: recombinant; tags: N-terminal GST; dsDNA, one strand shown. The gist of the method:
as §1

For the next test, the target named is HSF1 (Homo sapiens, UniProt Q00613 1-529). Conditions: protein: recombinant; tags: N-terminal GST; chain copies: 3; dsDNA, one strand shown. Summed up: as §1
The next test deals with T6, SPIC (Homo sapiens, UniProt Q8N5J4 1-248).
T6 sequence: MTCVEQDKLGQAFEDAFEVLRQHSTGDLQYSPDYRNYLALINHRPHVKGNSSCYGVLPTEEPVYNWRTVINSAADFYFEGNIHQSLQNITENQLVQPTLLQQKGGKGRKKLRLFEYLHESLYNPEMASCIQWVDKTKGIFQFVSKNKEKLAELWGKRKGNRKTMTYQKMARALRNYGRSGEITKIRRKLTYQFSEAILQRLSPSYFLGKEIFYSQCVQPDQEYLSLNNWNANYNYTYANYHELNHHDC
Conditions: protein: recombinant; tags: N-terminal GST; dsDNA, one strand shown. The gist of the method:
as §1

The next test concerns the target T7, ETV2 (Homo sapiens, UniProt O00321 1-342).
T7 sequence: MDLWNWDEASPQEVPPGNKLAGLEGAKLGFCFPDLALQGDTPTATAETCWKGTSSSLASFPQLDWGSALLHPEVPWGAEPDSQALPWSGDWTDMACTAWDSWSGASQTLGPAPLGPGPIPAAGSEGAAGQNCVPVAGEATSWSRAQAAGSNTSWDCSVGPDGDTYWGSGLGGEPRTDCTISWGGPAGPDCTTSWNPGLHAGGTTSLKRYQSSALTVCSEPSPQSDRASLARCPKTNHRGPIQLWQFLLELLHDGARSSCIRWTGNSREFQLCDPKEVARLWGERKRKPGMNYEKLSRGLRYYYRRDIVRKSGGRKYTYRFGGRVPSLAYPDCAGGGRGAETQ
Conditions: protein: recombinant; tags: N-terminal GST; dsDNA, one strand shown. The gist of the method:
as §1

For a further test, the target named is T8, ELF3 (Homo sapiens, UniProt P78545 1-371).
T8 sequence: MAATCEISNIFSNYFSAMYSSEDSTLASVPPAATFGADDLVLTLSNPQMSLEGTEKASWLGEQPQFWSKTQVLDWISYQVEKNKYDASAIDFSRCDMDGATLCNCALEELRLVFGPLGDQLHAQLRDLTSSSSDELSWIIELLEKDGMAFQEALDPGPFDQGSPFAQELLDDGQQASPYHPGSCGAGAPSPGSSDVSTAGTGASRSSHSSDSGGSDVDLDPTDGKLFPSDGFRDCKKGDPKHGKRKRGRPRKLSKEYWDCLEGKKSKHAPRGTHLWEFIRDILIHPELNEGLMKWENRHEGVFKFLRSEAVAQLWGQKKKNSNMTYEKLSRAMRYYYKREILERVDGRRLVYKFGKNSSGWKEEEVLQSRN
Conditions: protein: recombinant; tags: N-terminal GST; dsDNA, one strand shown. The gist of the method: as §1

The target of a further test is CRX (Homo sapiens, UniProt O43186 1-299). Conditions: protein: recombinant; tags: N-terminal GST; dsDNA, one strand shown. Summed up: as §1
For another test, the target named is ETV1 (Homo sapiens, UniProt P50549 1-477). Conditions: protein: recombinant; tags: N-terminal GST; dsDNA, one strand shown. Summed up: as §1
Chain of ETV1 (P50549 whole entry): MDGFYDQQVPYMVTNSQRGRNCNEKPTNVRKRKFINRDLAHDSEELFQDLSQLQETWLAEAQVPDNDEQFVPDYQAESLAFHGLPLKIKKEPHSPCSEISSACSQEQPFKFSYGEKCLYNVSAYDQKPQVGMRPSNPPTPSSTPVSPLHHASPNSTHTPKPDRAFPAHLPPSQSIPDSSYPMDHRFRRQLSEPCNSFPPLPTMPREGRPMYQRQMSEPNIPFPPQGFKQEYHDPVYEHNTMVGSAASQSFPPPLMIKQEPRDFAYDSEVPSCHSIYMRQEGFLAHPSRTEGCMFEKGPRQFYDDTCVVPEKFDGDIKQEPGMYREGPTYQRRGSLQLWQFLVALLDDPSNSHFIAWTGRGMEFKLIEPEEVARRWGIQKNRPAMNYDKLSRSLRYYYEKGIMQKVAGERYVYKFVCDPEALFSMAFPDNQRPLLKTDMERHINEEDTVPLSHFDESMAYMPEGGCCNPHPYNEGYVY

Chain of CRX (O43186 whole entry): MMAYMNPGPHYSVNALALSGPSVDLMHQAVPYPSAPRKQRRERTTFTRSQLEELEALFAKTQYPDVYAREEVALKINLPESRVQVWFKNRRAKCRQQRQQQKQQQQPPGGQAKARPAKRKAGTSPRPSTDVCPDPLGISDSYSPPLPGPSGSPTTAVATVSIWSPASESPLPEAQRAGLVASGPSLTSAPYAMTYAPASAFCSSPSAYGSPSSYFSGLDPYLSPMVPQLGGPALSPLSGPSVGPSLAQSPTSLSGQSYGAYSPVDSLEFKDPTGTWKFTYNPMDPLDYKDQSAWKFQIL
Chain of ELF1 (P32519 whole entry): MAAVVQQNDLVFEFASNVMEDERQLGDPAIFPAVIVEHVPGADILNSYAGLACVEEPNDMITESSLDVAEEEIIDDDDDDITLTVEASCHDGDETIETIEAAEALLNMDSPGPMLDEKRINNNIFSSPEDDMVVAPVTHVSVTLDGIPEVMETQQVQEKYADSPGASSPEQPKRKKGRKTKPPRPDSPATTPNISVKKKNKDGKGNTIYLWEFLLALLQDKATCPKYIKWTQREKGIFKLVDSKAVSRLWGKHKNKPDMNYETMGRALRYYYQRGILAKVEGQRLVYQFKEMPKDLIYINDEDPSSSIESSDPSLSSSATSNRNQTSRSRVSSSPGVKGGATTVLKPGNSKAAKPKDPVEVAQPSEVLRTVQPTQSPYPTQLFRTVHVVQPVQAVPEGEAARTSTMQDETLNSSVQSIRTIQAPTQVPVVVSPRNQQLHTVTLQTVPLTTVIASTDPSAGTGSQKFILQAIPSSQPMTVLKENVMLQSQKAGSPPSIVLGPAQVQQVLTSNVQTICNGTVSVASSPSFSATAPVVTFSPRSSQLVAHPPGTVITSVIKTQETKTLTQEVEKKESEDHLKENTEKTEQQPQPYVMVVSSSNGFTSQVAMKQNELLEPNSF
Chain of HSF1 (Q00613 whole entry): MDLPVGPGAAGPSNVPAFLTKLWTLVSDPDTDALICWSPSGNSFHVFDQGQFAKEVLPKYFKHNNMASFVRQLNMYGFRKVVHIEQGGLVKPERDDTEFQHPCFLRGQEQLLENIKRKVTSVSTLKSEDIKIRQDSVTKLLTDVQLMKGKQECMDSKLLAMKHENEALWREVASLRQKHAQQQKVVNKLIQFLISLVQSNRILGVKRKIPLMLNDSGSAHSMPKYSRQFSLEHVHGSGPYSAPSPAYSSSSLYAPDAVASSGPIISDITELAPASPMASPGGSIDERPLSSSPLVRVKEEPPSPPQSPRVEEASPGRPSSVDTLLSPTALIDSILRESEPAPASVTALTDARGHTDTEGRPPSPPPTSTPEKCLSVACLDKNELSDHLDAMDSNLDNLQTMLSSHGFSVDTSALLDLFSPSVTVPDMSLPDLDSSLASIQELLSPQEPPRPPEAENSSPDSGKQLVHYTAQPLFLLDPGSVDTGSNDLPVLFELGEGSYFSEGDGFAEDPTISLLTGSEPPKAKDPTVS
Chain of ETV5 (P41161 whole entry): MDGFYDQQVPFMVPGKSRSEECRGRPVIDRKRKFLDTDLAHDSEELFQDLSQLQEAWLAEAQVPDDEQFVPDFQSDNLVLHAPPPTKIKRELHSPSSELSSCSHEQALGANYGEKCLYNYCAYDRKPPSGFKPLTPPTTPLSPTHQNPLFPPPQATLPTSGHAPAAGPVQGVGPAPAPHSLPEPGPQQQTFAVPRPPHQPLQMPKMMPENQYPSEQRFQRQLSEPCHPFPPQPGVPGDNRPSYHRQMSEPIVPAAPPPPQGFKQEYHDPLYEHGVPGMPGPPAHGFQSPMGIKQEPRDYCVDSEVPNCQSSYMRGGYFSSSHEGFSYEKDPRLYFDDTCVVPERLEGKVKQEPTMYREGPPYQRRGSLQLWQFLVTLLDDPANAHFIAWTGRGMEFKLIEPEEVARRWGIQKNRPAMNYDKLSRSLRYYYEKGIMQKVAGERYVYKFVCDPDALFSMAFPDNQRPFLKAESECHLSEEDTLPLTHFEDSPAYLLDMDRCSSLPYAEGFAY

TAAGCG: the binding signal in the test with FLI1 was 1.05 fold enrichment (6-mer frequency, TF over GST control); with GABPA it was 1.01 fold enrichment (6-mer frequency, TF over GST control); with ERG, 1.02 fold enrichment (6-mer frequency, TF over GST control); in the test with ELF1 it was 1.02 fold enrichment (6-mer frequency, TF over GST control); with EHF, 1.02 fold enrichment (6-mer frequency, TF over GST control); with SPI1 it was 1.03 fold enrichment (6-mer frequency, TF over GST control). In addition, the binding signal with ELK3 is 1.01 fold enrichment (6-mer frequency, TF over GST control); in the test with ETV5, 1.02 fold enrichment (6-mer frequency, TF over GST control); in the test with HSF1, 1.34 fold enrichment (6-mer frequency, TF over GST control); with SPIC, 1.04 fold enrichment (6-mer frequency, TF over GST control); with ETV2, 1.05 fold enrichment (6-mer frequency, TF over GST control); in the test with ELF3, 1.19 fold enrichment (6-mer frequency, TF over GST control). Moreover, the binding signal was 1.86 fold enrichment (6-mer frequency, TF over GST control) in the test with CRX and 1 fold enrichment (6-mer frequency, TF over GST control) with ETV1.
